Bioassay records from PubChem BioAssay.
CHX counter – affects cycloheximide protein synthesis inhibition readout, counter-screen; cell reporter, cycloheximide protein synthesis inhibition counterscreen; max response, %; 300,000 tested, 12% active; in the data active means max response mostly above about 13%, no sharp cut-off; inactive means mostly below about 14%; further: read at 38.3 µM for the half of the compounds with a filed dose
NS1 inh – blocks influenza NS1 protein function | 270,000 tested, 0.4% active | Potency, µM (top dose mostly 46.1 µM); calls by dose curve; further: actives are rising curves; nearly all actives have a fitted effect of over 50% in size
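Growth recovery, yeast-based: influenza A NS1 expressed in S. cerevisiae causes slow growth, and suppressors are detected by OD600. The parent strain without NS1 is used as positive control.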
Shiga toxin inh – inhibitors of Shiga toxin in Vero cells | Vero cells, Shiga toxin protein synthesis inhibition reporter | inhibition, % at 38.7 µM | 290,000 tested, 9.2% active; in the data active means inhibition mostly above about 28%, no sharp cut-off; inactive means mostly below about 43%
Giardia FBPA inh – Giardia lamblia aldolase inhibition; A8B2U2; purified Giardia FBPA; Potency, µM (highest dose often 59.6 µM), actives largely listed as inhibitors; 290,000 tested, 0.71% active; further: nearly all actives have a fitted effect of over 55% in size
Target sequence (A8B2U2 whole entry, looked up): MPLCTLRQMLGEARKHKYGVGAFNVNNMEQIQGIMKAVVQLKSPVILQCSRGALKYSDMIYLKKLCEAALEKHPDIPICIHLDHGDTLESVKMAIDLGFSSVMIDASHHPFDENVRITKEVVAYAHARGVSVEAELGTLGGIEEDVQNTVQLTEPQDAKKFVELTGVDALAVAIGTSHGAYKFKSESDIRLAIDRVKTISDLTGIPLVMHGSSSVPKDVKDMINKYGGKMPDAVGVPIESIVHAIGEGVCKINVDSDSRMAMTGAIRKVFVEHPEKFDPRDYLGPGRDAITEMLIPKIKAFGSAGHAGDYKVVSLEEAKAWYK
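Giardia FBPA (40 nM reagent) was preincubated 10 min at RT with compound (up to 57.5 uM final), then substrate plus GAPDH/TPI/NAD/arsenate coupling system with diaphorase/resazurin was added; resorufin fluorescence (525/598 nm) was read after 20 min.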
LmPK inh – LmPK (Leishmania mexicana) enzyme inhibition; Q27686; purified LmPK, Kinase-Glo ATP luminescence, 1 h; Potency, µM (highest dose often 57.5 µM), actives largely listed as inhibitors; 290,000 tested, 0.37% active
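0.1 nM LmPK, 0.5 mM PEP, 0.1 mM ADP; 50 mM imidazole pH 7.2, 7 mM MgCl2, 50 mM KCl; 1 h RT. Kinase-Glo luminescence readout, normalized to no-enzyme (full inhibition) and uninhibited wells.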
Large screens that a line does not name were inactive. An excerpt weighted towards active compounds, which were near 14% of everything screened. Unless noted, the call rests on the fitted dose curve; in most records, active means well fitted curve in the direction sought with a large enough effect; inconclusive means small, poorly fitted or top-dose-only effect, or another doubt; inactive means no such curve, though single readings can be large; an effect the other way counts as inactive or inconclusive.

Cc1c2c(nc3c(C(=O)NC4CCCC4)cnn13)CCCC2	none (no result: Giardia FBPA inh)
Cc1ccc(-c2noc(C3CCCN(C(=O)c4cccc(F)c4)C3)n2)cc1 (centres undefined)	CHX counter 22
COc1ccc(-c2ccc(SCC(=O)NCc3ccco3)nn2)cc1	CHX counter 16.9, Shiga toxin inh 57.1
Cc1c(C(=O)O)cccc1-c1ccc(/C=C2/NC(=O)N(c3ccccc3)C2=O)o1	CHX counter 28
COc1ccccc1CNC(=O)c1ccc(-c2ccccc2Cl)o1	none
CCc1nc2nc(C)c(NS(=O)(=O)c3ccc(C)c(C)c3)c(=O)n2[nH]1	none
CCCCC1=CC2=C(c3ccco3)C(=O)C(C)(OC(=O)c3ccc(OC)cc3)C(=O)C2=CN1CCc1c[nH]c2ccccc12 (centres undefined)	none (no result: CHX counter, NS1 inh, Shiga toxin inh)
O=C(c1ccc(F)c(S(=O)(=O)N2CCOCC2)c1)N1CCc2ccccc21	none
Cn1cccc1/C=C1\CCc2ccccc2C1=O	LmPK inh inconclusive (no result: NS1 inh)
CC1CCCCN1C(=O)CSc1nc2ncccc2[nH]1 (centres undefined)	none (no result: Giardia FBPA inh)
O=C(Nc1ccc([N+](=O)[O-])cc1)c1cc2ccccc2nc1Cl	CHX counter 20
Clc1ccc(-c2nc3ccccc3n2OCc2ccccc2)cc1	none
O=C(CS(=O)(=O)c1ccccc1)Nc1nc2ccccc2s1	CHX counter 25.2
CC[C@H](C(=O)c1cccs1)C(O)(C(F)(F)F)C(F)(F)F	none (no result: CHX counter, Shiga toxin inh, Giardia FBPA inh, LmPK inh)
Nc1cc2nn(-c3ccccc3)nc2cc1Cl	CHX counter 31.6, Shiga toxin inh 140.8, Giardia FBPA inh inconclusive (no result: NS1 inh)
COC(=O)c1sccc1-c1ccc(C(=O)Nc2cccnc2)o1	CHX counter 39.1, Shiga toxin inh 127.2
CCCn1nnc(NC(=S)NC(=O)c2ccc(-c3ccc(Br)cc3)o2)n1	Giardia FBPA inh inconclusive
Cc1cc(NC(=O)c2ccc(N(C)S(=O)(=O)c3ccccc3)cc2)no1	none
O=C(Nc1ccc(N2CCN(Cc3ccccc3)CC2)cc1)c1cccnc1	none
COc1ccc(S(=O)(=O)N2CCOC2CNC(=O)C(=O)NCc2ccc(F)cc2)cc1OC (centres undefined)	none (no result: Giardia FBPA inh)
COC(=O)C1(C(=O)OC)CC(CO)C(=O)[C@H]1c1ccccc1 (some centres undefined)	none (no result: CHX counter, NS1 inh, Shiga toxin inh, LmPK inh)
Cc1ccc(-n2ncc3c2CC(C)(C)CC3NC(=O)c2ccncc2)cc1 (centres undefined)	none
O=C(/C=C/c1cccc(F)c1)NCCCn1ccnc1	none
COc1ccc2[nH]c(C(=O)NCCCN3CCCC3=O)c(C)c2c1	none (no result: Giardia FBPA inh)
O=C(Cc1cccs1)NCc1cc(Cl)cc(Cl)c1	CHX counter 44, Shiga toxin inh 52
O=C(NC1CC1)c1cc2ccccc2o1	CHX counter 15.1, Shiga toxin inh 43.0
CCCn1c(-c2ccc(F)cc2)cnc1SCC(=O)O	none
Cc1nc(SCC(=O)N2CC(=O)Nc3ccccc32)nc(C)c1C	none (no result: NS1 inh)
COc1cc(/C=C2\CCc3ccccc3C2=O)cc(OC)c1OC	CHX counter 17.6, Shiga toxin inh 31.5
COC(=O)c1cc(-c2ccc(Cl)cc2Cl)n[nH]1	CHX counter 29, Shiga toxin inh 63 (no result: NS1 inh)
Cc1ccc(OCCSc2ncccn2)c(C)c1	CHX counter 49, Shiga toxin inh 96
CC(C)(C)C(=O)Nc1ccc(-c2cc3cc(Cl)ccc3o2)cc1	CHX counter 80.9, Shiga toxin inh 124.4
CC(C)(C)c1ccc(-c2noc(CCC(=O)N3CCOCC3)n2)cc1	CHX counter 26 (no result: NS1 inh)
Cc1ccc(C(=O)CC(c2cccs2)S(=O)(=O)c2ccc(C)cc2)cc1 (centres undefined)	CHX counter 22.8, LmPK inh inconclusive
O=C(Cc1cccs1)NNC(=S)NCc1ccco1	none
CC(=O)N1CCN(c2ccc(NC(=O)c3ccc(Br)o3)cc2Cl)CC1	CHX counter 27.6
COc1c(O)c(O)cc2c1oc1c3cc(C)ccc3oc(=O)c21	none (no result: CHX counter, NS1 inh, Shiga toxin inh, LmPK inh)
Cc1cc(C(=O)N/N=C/c2ccc(C)s2)n[nH]1	Shiga toxin inh 86
CCCCOc1ccc(C(=O)NCC(=O)NC(C)CCc2ccccc2)cc1 (centres undefined)	none (no result: Giardia FBPA inh)
CCc1cc2c(s1)c1cnn(Cc3ccccc3F)c(=O)c1n2C	none (no result: NS1 inh, Giardia FBPA inh, LmPK inh)
O=C(NC(Cc1ccccc1)c1nc2ccccc2[nH]1)c1cccc([N+](=O)[O-])c1 (centres undefined)	none
Cc1nc(-c2ccccn2)sc1C(=O)O	none (no result: NS1 inh)
Cc1ccsc1C(=O)NNC(=O)C1CCCCC1C(=O)O (centres undefined)	CHX counter 31, Shiga toxin inh 65
CC(C)c1ccc(NC(=S)Nc2cccc3ccccc23)cc1	CHX counter 54.8, Shiga toxin inh 98.4
Cc1cccc(Nc2ncnc3c2cnn3Cc2ccccc2)c1	none
COc1cccc(Nc2nnc(SCc3nc4ccccc4s3)s2)c1	CHX counter 65.2, Shiga toxin inh 109.2
Cc1ccc(NC2=CC(=O)C(=O)c3ccccc32)cc1	CHX counter 43, Shiga toxin inh 115, Giardia FBPA inh 5.6µM
COc1cccc(Cn2c(=O)c(-c3ccc(F)c(F)c3)nc3cncnc32)c1	none (no result: CHX counter, NS1 inh, Shiga toxin inh, LmPK inh)
Cc1ccc(/C=N/n2cnc3sc(-c4ccccc4)cc3c2=O)o1	CHX counter 24, Shiga toxin inh 47
C=CCOC(=O)N[C@H](/C(C(=O)OC)=C(\C)NCc1ccccc1)c1cccc(C(F)(F)F)c1	none (no result: CHX counter, NS1 inh, Shiga toxin inh, LmPK inh)
COc1ccccc1C1N=C(c2ccccc2C)NO1 (centres undefined)	CHX counter 44, Shiga toxin inh 123
CCOC(=O)N1CCN(Cc2nc(-c3cccs3)no2)CC1	CHX counter 30, Shiga toxin inh 81
Cc1cc(Cc2cc(C)c(N)cc2C)c(C)cc1N	none
CC1CC(=O)Nc2cc([N+](=O)[O-])ccc2N1 (centres undefined)	none
C[C@H](NC(=O)c1ccccc1Cl)C(=O)NCCc1ccc(S(N)(=O)=O)cc1	none
CN(C)C1NC(=O)c2cc(-c3ccccc3)sc2N1 (centres undefined)	CHX counter 17
CCc1ccccc1NC(=S)NCc1ccc2c(c1)OCO2	none
O=c1c2c(nc3cc(-c4ccc(Br)cc4)[nH]n13)CCCC2	none
O=C(Nc1ccccc1Cl)NC1(C(=O)NCC2CCCO2)CCCCC1 (centres undefined)	none
